# Assay results taken from PubChem BioAssay AID1850 (Southern Research Specialized Biocontainment Screening …, 2009).
# The campaign covered roughly 310,000 compounds. About 1,000 (0.32%) were called active. The list is a sample of the results. Potency and affinity values are given separately. A number with no mark means an inactive call. How the calls were made is not given here.
# Assay: PhoP regulon inhibitors, Salmonella typhi PhoP promoter GFP reporter, confirmatory (AID 1850);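 further: 0% = induced wells with vehicle and 100% = uninduced wells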
# Conditions: fluorescence, 4 h, at 50 µM, active compounds read high
row,Structure (SMILES),inhibition [%]
1,Clc1ccccc1OCCCn1ccnc1,-8.4
2,c1ccc2cc(OCCCn3ccnc3)ccc2c1,-0.84
3,COc1ccc2nc(SCC(=O)Nc3ccccc3C#N)[nH]c2c1,-8.31
4,Cc1ccc(-n2nc3c(=S)[nH]nc(C)c3c2C)cc1,2.54
5,COc1cccc(C(=O)Nc2ccc(C(=O)c3ccncc3)cc2)c1,-15.6
6,CCC(C)NC(=O)CSc1nnc(-c2c[nH]c3ccccc23)o1 (stereo unspecified),7.49
7,COc1ccc(OC)c(Nc2c3ccccc3nc3ccccc23)c1,-13.7
8,Cc1ccc(O)c(Nc2ncnc3ccccc23)c1,3.94
9,COc1ccccc1Nc1c2c(nc3ccccc13)CCC2,0.56
10,COc1cc(Nc2c3ccccc3nc3ccccc23)cc(OC)c1OC,-7.36
11,Cc1ccc(O)c(Nc2nc(-c3ccccc3)nc3ccccc23)c1,8.76
12,COc1ccc(Nc2cccc3ccccc23)cc1,-1.63
13,COc1ccc(Nc2nc(-c3ccccc3)nc3ccccc23)cc1,6.48
14,COc1ccc(Nc2ncnc3ccccc23)cc1,-1.42
15,COc1ccc(CCC(=O)NCCS(=O)(=O)N2CCN(c3ccc(F)cc3)CC2)cc1,3.06
16,O=C(c1ccccc1)N1N=C(C(F)(F)F)CC1(O)c1ccc(F)cc1 (stereo unspecified),-5.13
17,CCOC(=O)c1ccc(S(=O)(=O)N2CCN(C(=O)CSc3nc4ccccc4o3)CC2)cc1,1.15
18,CC(=O)c1c(C(C)=O)c(C)n(NC(=O)c2ccc(Cl)cc2)c1C,2.98
19,CN(C)C1=NCC(CSC(=N)N)S1 (stereo unspecified),-1.53
20,CCOc1ccc(N2CC(C(=O)Nc3ccc4c(c3)OCO4)CC2=O)cc1 (stereo unspecified),2.26
21,Cc1ccc(C(=O)Nc2nnc(S(=O)(=O)N3CCC(C)CC3)s2)cc1,4.17
22,O=C(COC(=O)c1ccc(Cl)c(S(=O)(=O)N2CCCC2)c1)NC1CCCCC1,5.96
23,CCOc1ccc(Nc2nc3ccccc3c(=O)s2)cc1,10.5
24,CCOc1ccc(Nc2cc(C)c3ccccc3n2)cc1,10.8

row,Structure (SMILES),inhibition [%]
1,Cc1c2ccccc2nc2ccccc12,-14.3
2,COc1c2ccccc2c(OC)c2ccccc12,-8.01
3,CCOC(=O)C(Cc1ccccc1)NC(=O)CNC(=O)CNC(=O)OCc1ccccc1 (stereo unspecified),4.1
4,CC1CCCCN1C(=O)COC(=O)c1cc([N+](=O)[O-])ccc1N (stereo unspecified),0.19
5,COCCN(C(=O)COC(=O)CC1CCCCC1)c1c(N)n(Cc2ccccc2)c(=O)[nH]c1=O,-6.56
6,COc1ccc(/C=C(\NC(=O)c2ccco2)C(=O)NCCc2nc3ccccc3[nH]2)cc1,4.61
7,Cc1cc(N(CCCl)CCCl)ccc1/C=N/N=C(\N)c1cnccn1,1.24
8,CC(C)(C)c1ccc(C(=O)NCC(=O)OCC(=O)Nc2nc(-c3ccc(F)cc3)cs2)cc1,6.97
9,Cc1ccc(C)c2[nH]c(=O)c(CN(CC3CCCO3)S(=O)(=O)c3ccc4c(c3)OCCO4)cc12 (stereo unspecified),-7.59
10,NC(=O)CN1CCN(CCN2C(=O)c3cccc4cccc(c34)C2=O)CC1,10.1
11,CCN(CC)CCN1C(=O)c2cccc3cc(N)cc(c23)C1=O,6.76
12,Cc1ccc(OCCCCCCN2CCNCC2)cc1,11.8
13,CC(C)(c1ccccc1)c1ccc(OCCN2CCOCC2)cc1,-18
14,CC1CCN(CCCCOc2ccc(C(C)(C)C)cc2)CC1,-0.73
15,COCCNCCCOc1ccc(C(C)(C)c2ccccc2)cc1,3.55
16,CC(C)(C)c1ccc(OCCCN2CCCC2)cc1,-5.11
17,COCCCNCCCOc1ccc(C(C)(C)c2ccccc2)cc1,0.01
18,Cn1c(SCC(=O)Nc2ccc3c(c2)OCCO3)nnc1-c1ccccn1,-2.36
19,COCCNc1c([N+](=O)[O-])c(=O)n(-c2ccccc2)c2ccccc12,-1
20,Cn1c(N)c(N2CCN(c3ccccc3)CC2)c(=O)[nH]c1=O,-2.5
21,O=C(COC(=O)CCC(=O)c1ccc(F)cc1)NCc1ccco1,11.3
22,COC(=O)c1sc2ccccc2c1NC(=O)c1ccc(S(=O)(=O)N2CCCCC2)cc1,10.9
23,CN(CCOc1ccc(Cl)cc1)C(=O)C1CCN(C(=O)c2ccc(Cl)cc2)CC1,-3.38
24,CC(=O)NC(c1ccccc1)c1cc([N+](=O)[O-])c2cccnc2c1O (stereo unspecified),0.16

row,Structure (SMILES),inhibition [%]
1,CCCC(=O)NC(c1cccs1)c1cc([N+](=O)[O-])c2cccnc2c1O (stereo unspecified),-5.59
2,CCCC(=O)NC(c1ccco1)c1cc(Cl)c2cccnc2c1O (stereo unspecified),-13.5
3,CC(C)C(=O)NC(c1cccs1)c1cc([N+](=O)[O-])c2cccnc2c1O (stereo unspecified),-8.78
4,COc1ccc(S(=O)(=O)N2CCOCC2)cc1N=Nc1sc(N)nc1-c1ccccc1,0.93
5,CCCCCOC(=O)CC(C(=O)OCCCCC)N1CCCCC1 (stereo unspecified),1.36
6,CCCCCCCCCCOC(=O)C[N+](C)(C)C/C=C(/C)Cl,-3.67
7,CCCCCCCCOC(=O)C[N+](C)(C)C/C=C(/C)Cl,-1.52
8,CCCCOC(=O)C1CCCC(C(=O)OCCCC)N1 (stereo unspecified),2.58
9,CC12CN3CCN(CC(C3)/C1=N/NC(=O)Nc1ccccc1)C2,3.04
10,CCOc1ccc(NC(=O)CN(C)C(=O)c2cn3ccccc3n2)cc1OCC,-2.5
11,O=C(c1ccc(F)cc1)C1CCN(C(=S)Nc2ccc(F)cc2)CC1,1.13
12,C/C(=N\NC(=O)c1nnn(-c2nonc2N)c1-c1ccc2c(c1)OCO2)c1ccccc1,-37.7
13,CC1CC(C)CN(CCOc2cccc(Cl)c2Cl)C1 (stereo unspecified),-0.58
14,CC1CN(CCOc2ccc(Cl)cc2Cl)CC(C)O1 (stereo unspecified),10.8
15,CC1CC(C)CN(S(=O)(=O)N2CCCC(C(=O)NCCc3ccccc3)C2)C1 (stereo unspecified),6.06
16,NS(=O)(=O)c1ccc(CCNC(=O)c2cc([N+](=O)[O-])ccc2N2CCCCC2)cc1,7.9
17,O=C(CCc1ccc(S(=O)(=O)N2CCOCC2)cc1)N1CCN(Cc2ccc3c(c2)OCO3)CC1,-0.09
18,CCN1CCN(CCNC(=O)c2ccc3c(c2)N(Cc2ccc(F)cc2)C(=O)c2ccccc2S3=O)CC1 (stereo unspecified),-3.27
19,CCN1CCN(CCNC(=O)c2ccc(/C=C3/Sc4ccccc4N(Cc4cccc(Cl)c4)C3=O)cc2)CC1,47.7
20,Cc1ccc(C(=O)Nc2cccc(C(=O)NC3CCCCC3)c2)cc1,7.56
21,CCOC(=O)c1c(C)c(-c2ccccc2)n(CC(=O)N2CCN(C)CC2)c1C,-2.34
22,O=C1Nc2ccccc2C1=Nc1cccc([N+](=O)[O-])c1,6.17
23,O=C1Nc2ccccc2Nc2ccc([N+](=O)[O-])cc21,-12.2
24,COc1ccccc1OCc1ccc(C(=O)NCc2ccco2)o1,-2.77

row,Structure (SMILES),inhibition [%]
1,O=C(N/N=C/c1ccccc1O)c1cccc2ccccc12,3.31
2,COc1ccc(C(=O)N/N=C/c2c[nH]c3ccccc23)cc1,4.58
3,COc1ccc2cc(C(=O)N/N=C/c3sc4ccccc4c3O)ccc2c1,-4.14
4,O=C(N/N=C/c1sc2ccccc2c1O)c1ccccc1,-3.49
5,Cc1ccc(CN2CCCN(Cc3ccc(F)cc3Cl)S2(=O)=O)cc1,0.28
6,O=C(O)C1CC(O)CN1c1nc(Cl)ccc1[N+](=O)[O-] (stereo unspecified),4.36
7,O=C1CC2(CCCC2)Oc2ccccc21,9.18
8,CC(C)(C)c1cc(NCc2ccccn2)n2ncc(-c3ccc(Cl)cc3)c2n1,-9.09
9,CC(C)Nc1cc(C(C)(C)C)nc2c(-c3ccccc3)cnn12,0.99
10,CC(C)(C)c1cc(NCCCn2ccnc2)n2ncc(-c3ccc(Cl)cc3)c2n1,-8.35
11,CC(C)(C)c1cc(NCCCn2ccnc2)n2ncc(-c3ccccc3)c2n1,12.3
12,COC(=O)[C@@H](NC(=O)N1CCC(Cc2ccccc2)CC1)C(C)C,-13.1
13,CC(C)C(C(=O)NCC1CCCO1)N(C(=O)CNS(=O)(=O)c1ccc(F)cc1)C1CCCCC1 (stereo unspecified),-5.01
14,Cc1cccc(NC2=NC(C)(C)N=C(N)N2)c1,-5.24
15,Cc1cccc(C)c1NC1=NC(C)(C)N=C(N)N1,-2.14
16,Cc1ccccc1NC1=NC(C)(C)N=C(N)N1,2.17
17,CC1(C)N=C(N)NC(Nc2ccccc2)=N1,3.29
18,CCCCC(=O)N/N=C/c1ccc(N2CCOCC2)c([N+](=O)[O-])c1,5.66
19,O=C(c1cc(Cl)cc(Cl)c1)N1CCN(c2cc(C(F)(F)F)nc3ccccc23)CC1,0.46
20,CN1N=C(C(C)(C)C)CC1=O,-12.7
21,OCCC1CN(Cc2nc3ccccc3[nH]2)CCN1C1CCCC1 (stereo unspecified),3.25
22,COc1cc(C(=O)ON=C2C=C(C)C(=O)C(C)=C2)cc(OC)c1OC,-6.42
23,COc1cc(C(=O)O/N=C2/C=C(C)C(=O)C=C2C)cc(OC)c1OC,-6.02
24,CCc1ccccc1N(CC(=O)N1CCCC1)S(C)(=O)=O,6.01
